Source: PubChem (National Center for Advancing Translational Sciences (NCATS))
HPGD block: qHTS Assay for Inhibitors of HPGD (15-Hydroxyprostaglandin Dehydrogenase). 15-hydroxyprostaglandin dehydrogenase [NAD(+)] (Homo sapiens), P15428. purified HPGD, NADH fluorescence kinetic, PGE2 substrate. Potency, µM, without a hit: at the top dose activity change, negative = inhibition, most hits filed as inhibitors. 150,000 tested, 4.3% active; also: % is scaled to controls: 0 for no effect and ±100 for the full control effect
Target sequence (P15428 whole entry, looked up): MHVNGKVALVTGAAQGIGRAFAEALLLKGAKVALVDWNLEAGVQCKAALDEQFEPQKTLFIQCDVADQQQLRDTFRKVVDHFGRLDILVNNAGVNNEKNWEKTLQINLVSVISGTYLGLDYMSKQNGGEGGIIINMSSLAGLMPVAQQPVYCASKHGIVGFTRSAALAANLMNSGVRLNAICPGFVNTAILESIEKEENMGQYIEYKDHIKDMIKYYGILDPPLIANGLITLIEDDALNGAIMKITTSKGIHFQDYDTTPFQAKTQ
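NADH formation kinetics: reaction with 30 uM PGE2 and 1 mM NAD+ (final), 20 nM enzyme, Tris-HCl pH 8 with Tween 20, after 15 min compound preincubation at room temperature. Fluorescence change, last versus first of five reads.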
KDM4E inh: qHTS Assay for Inhibitors of Human Jumonji Domain Containing 2E (JMJD2E). JMJD2E catalytic domain, FDH-coupled NADH fluorescence (FDH is formaldehyde dehydrogenase). Lysine-specific demethylase 4E (Homo sapiens), B2RXH2. Potency, µM (titrated, usually from 57.1 µM), without a hit: top-dose activity change, negative = inhibition, hits mostly inhibitors. 230,000 tested, 1.6% active;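 also: 0% = wells with enzyme and -100% = buffer wells without enzyme; nearly all actives have a fitted effect of over 50% in size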
Target sequence (B2RXH2 1-337 limits assumed): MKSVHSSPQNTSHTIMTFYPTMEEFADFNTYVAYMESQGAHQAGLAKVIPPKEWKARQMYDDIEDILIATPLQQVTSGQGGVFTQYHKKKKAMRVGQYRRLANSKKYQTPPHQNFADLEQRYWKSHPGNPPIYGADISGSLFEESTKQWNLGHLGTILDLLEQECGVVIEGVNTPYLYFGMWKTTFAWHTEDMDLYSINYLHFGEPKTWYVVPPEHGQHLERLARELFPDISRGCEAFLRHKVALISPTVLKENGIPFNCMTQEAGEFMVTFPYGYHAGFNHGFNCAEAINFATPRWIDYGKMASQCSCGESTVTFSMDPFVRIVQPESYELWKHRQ
Lamin A splicing: qHTS Assay for Modulators of Lamin A Splicing; 200,000 tested, 0.01% active; HeLa LMNA splicing GFP/RFP minigene ratio, 48 h; Potency, µM (highest dose often 46.1 µM), without a hit: top-dose ratio change, negative = inhibition, hits mostly inhibitors; active = well fitted inhibition curve with a large enough effect in the signal ratio, with a control signal flat, not every such curve was filed as active; inconclusive = small, poorly fitted or top-dose-only effect, or effect the other way, or a change in a side signal; the % refers to the signal ratio; also: % is scaled to controls: 0 for no effect and ±100 for the full control effect
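S3 HeLa cells stably expressing lamin A-EGFP splicing minigene plus DsRed2, 600 cells/well, 48 h compound exposure at 37C. Laser-scanning cytometry; analysed as GFP (500-530 nm)/RFP (575-640 nm) total intensity ratio; 0.5% DMSO vehicle.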
HTT ATP protect: qHTS Multiplex Assay to Identify Dual Action Probes in a Cell Model of Huntington: Cytoprotection (ATP). Potency, µM (series often up to 56.4 µM), inactives show cytoprotection (ATP increase), usual class: activators. AID 1471, 2008. PC12 HTT-Q103 induced, cytoprotection, ATP luminescence, 40 h. 230,000 tested, 0.14% active; active = well fitted curve in the direction sought with a large enough effect; inconclusive = small, poorly fitted or top-dose-only effect, or another doubt; inactive = no such curve, though single readings can be large; an effect the other way counts as inactive or inconclusive; also: % of control where 0% means no effect; nearly all actives have a fitted effect of over 45% in size
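Cells were plated at 1500 per well in phenol red-free DMEM with 5% equine and 5% calf serum. Tebufenozide (100 nM final) and compounds were added, then ATPlite reagent, and luminescence was read.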
HTT aggregate: qHTS Multiplex Assay to Identify Dual Action Probes in a Cell Model of Huntington: Aggregate Formation (GFP). PC12 HttQ103-GFP aggregates, Acumen cytometry, 40 h. Potency, µM (titrated, usually from 46.1 µM), for inactives: top-dose activity change, negative = inhibition, hits mostly inhibitors. 220,000 tested, 1.1% active. AID 1688, 2009; active = well fitted curve in the direction sought with a large enough effect; inconclusive = small, poorly fitted or top-dose-only effect, or another doubt; inactive = no such curve, though single readings can be large; an effect the other way counts as inactive or inconclusive; also: % is scaled to controls: 0 for no effect and ±100 for the full control effect; nearly all actives have a fitted effect of over 60% in size
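PC12/HTTQ103-GFP, ecdysone-inducible; teb 100 nM; cpd qHTS titration; GFP aggregates read on laser cytometer, Ex 488/Em 500-530 nm.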
ALDH1A1 block: qHTS Assay for Inhibitors of Aldehyde Dehydrogenase 1 (ALDH1A1) | Aldehyde dehydrogenase 1A1 (Homo sapiens), P00352 | Purified ALDH1A1, NADH fluorescence, propionaldehyde substrate | Potency, µM (series often up to 75.3 µM), for the others: top-dose activity, negative = inhibition, most hits filed as inhibitors | 220,000 tested, 7.3% active | AID 1030, 2008;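 also: plate controls were no enzyme wells and a reference inhibitor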
* hit, by the source's call; u = inconclusive; x = no result given; [ ] = another dose, or the depositor's remark. Compounds with a hit are over-represented: about 9.2% of the library has one in this group of screens. Unless noted, calls follow the shape of the dose curve; as a rule, active = well fitted inhibition curve with a large enough effect (not every such curve was filed as active); inconclusive = small, poorly fitted or top-dose-only effect, or another doubt; inactive = no such curve, though single readings can be large or run the other way. Potency is read from the fitted curve at half-maximal effect.

SMILES	HPGD block	KDM4E inh	Lamin A splicing	HTT ATP protect	HTT aggregate	ALDH1A1 block
CCSc1nc2sc3c(c2c(=O)[nH]1)CCCC3	-15.0%	-8.9%	-2.8%	4.8%[10 µM]	-22.0%	-0.1%
C=C1CC[C@@H]2O[C@]2(C)CC[C@@H]2[C@H]1CC2(C)C	x	x	x	5.6%	x	x
CCCCn1c(SCN2C(=O)c3ccccc3C2=O)nc2cc(S(N)(=O)=O)ccc21	-14.1%	6.1%	4.3%	-1.3%[10 µM]	-10.3%	28.2µM*
CCn1c(SCC(=O)Nc2cccc(C)n2)nc2c1c(=O)n(C)c(=O)n2C	x	-18.1%	x	12.1%[10 µM]	0.6%[9.22 µM]	-0.7%
COc1ccccc1N1CCN(C[C@@H](O)COc2cccc3ccccc23)CC1	-12.8%	u	u	1.6%	x	u
COc1ccc(S(=O)(=O)N2c3ccc(Cl)cc3[C@](O)(c3ccccc3Cl)[C@@H]2C(=O)N2CCC[C@H]2C(N)=O)cc1OC	0.4%	-1.9%	x	-1.5%	5.7%	1.8%
CCn1cc(C(=O)NCc2cccnc2)c2cc(OC)c(OC)cc2c1=O	-16.5%	u	1.7%	25.1%[1.9 µM]	5.6%	25.1µM*
NNC(=O)/C=C/c1ccc(Cl)cc1Cl	x	135.5%	-17.0%[46 µM]	-96.8%	-20.9%	12.6µM*
O=C(NCc1ccccc1)c1ccc(CN2CCOCC2)cc1	-15.7%	7.8%	-7.2%	-6.0%	-17.2%	u
NCCC(=O)NCCc1cnc[nH]1	-9.4%	-2.8%	u	-1.7%[40.3 µM]	x	5.1%
CCn1c(SCC(=O)N/N=C/C(C)=C/c2ccco2)nnc1-c1ccccc1	-13.4%	2.0%	0.2%	-16.8%	-4.0%	20µM*
O=C(Cn1c(=O)[nH]n(-c2ccccc2)c1=O)N1CCCc2ccccc21	-5.7%	-1.1%	2.0%	-20.1%[10 µM]	1.26µM*	-8.0%
OCc1ccc(-c2ccc(-c3ccc(CO)s3)o2)s1	u	x	x	-203.8%	x	u
Cc1ccc(S(=O)(=O)N2c3ccccc3OCC2c2ccccc2)cc1 (stereo not given)	-10.3%	10.3%	u	-20.2%[10 µM]	-24.9%	10.4%
O=C(C(Cl)Cl)N1c2ccccc2OCC1c1ccccc1 (stereo not given)	-11.6%	-14.0%	-6.9%	-71.3%[10 µM]	u	1.26µM*
Cc1cccc(NC(=O)/C(C#N)=C\c2cn(CC(=O)O)c3ccccc23)c1	x	-7.0%	x	-10.3%	9.4%	20µM*
Cc1cccc(NC(=O)CCSc2ccccn2)c1	14.1µM*	-0.6%	18.5%	6.1%[10 µM]	-3.0%	u
Cc1ccnc(N/N=C/c2ccccc2)n1	-16.9%	0.4%	-13.8%	-7.6%[10 µM]	1.9%	13.2%
Cc1c(C(=O)N/N=C/C(C)C)[nH]c2ccc([N+](=O)[O-])cc12	-10.9%	2.4%	0.0%	0.0%[1.9 µM]	7.08µM*	14.1µM*
CC1(C)CC(=O)c2sc(NC(=O)c3ccc4ncsc4c3)nc2C1	u	-17.6%	-6.9%	-20.0%[10 µM]	-9.4%	3.55µM*
COCCN(Cc1ccco1)C(=O)Cn1ncc2c(=O)oc3ccccc3c21	x	-16.5%	x	22.4%[10 µM]	44.3%[9.22 µM]	x
Cc1nc(N[C@@H](Cc2ccccc2)C(=O)O)c2oc3ccccc3c2n1	-15.2%	-4.6%	1.4%[0.0737 µM]	-24.9%	4.9%	17.8µM*
O=C1c2ccccc2C(=O)N1CCCC(=O)N1CCCc2ccccc21	-7.5%	3.0%	-6.4%	15.8%[10 µM]	11.2%	14.1µM*
C/[N+]([O-])=C1\Cc2ccccc2C1=O	-11.7%	-9.4%	1.8%	2.6%	-8.2%	3.55µM*
COc1ccccc1NS(=O)(=O)c1cccc(C(=O)N/N=C2\CC(=O)CC(C)(C)C2)c1	-19.8%	u	-7.5%	22.6%[10 µM]	-5.1%	-3.2%
SMILES	HPGD block	KDM4E inh	Lamin A splicing	HTT ATP protect	HTT aggregate	ALDH1A1 block
O=C1CC(N2CCN(c3nc4ccccc4s3)CC2)C(=O)N1Cc1cccs1 (stereo not given)	-1.8%	-9.8%	u	11.4%	-19.9%	22.4µM*
COC1CCCCC1NS(=O)(=O)c1ccc(Cl)cc1 (stereo not given)	-8.5%	-5.1%	6.8%	-5.3%	-12.2%	-2.7%
C/C(=N\NC(=O)CCCCCNC(=O)c1ccccc1)c1ccccc1O	-10.3%	u	1.6%	-15.5%[10 µM]	u	7.6%
CCOC(=O)c1c(NC(=S)Nc2ccccc2)sc2c1CCN(CCc1ccccc1)C2	-18.7%	u	29.5%	-44.0%	-11.5%	u
C=CCC1C=CC(Oc2ccc(OC)cc2)C(COC(=O)c2ccc(Br)cc2)O1 (stereo not given)	x	x	x	-8.5%[10 µM]	x	-5.0%[13.5 µM]
CC(C)COc1ccc(C(=O)Nc2sc3c(c2C(=O)O)CC(C)(C)OC3)cc1	x	3.5%	x	-17.2%[10 µM]	-5.5%[9.22 µM]	20µM*
Cc1cc(C(=O)c2ccccc2)c(NC(=O)CCl)s1	u	-10.7%	u	4.7%[10 µM]	u	2.51µM*
O=C(CSc1nnnn1-c1ccccc1)N1CCc2ccccc2C1	-9.7%	-0.9%	-3.2%	5.2%	-1.4%	20µM*
N=c1ccn(Cc2c(Cl)cccc2Cl)cc1	x	-0.4%	x	10.5%[10 µM]	-16.1%[9.22 µM]	x
COc1ccc(-c2cc(=O)c3c(O)c(OC)c(OC)c(OC)c3o2)cc1OC	-14.4%	-14.6%	u	x	x	20µM*
COC(=O)C(C)Sc1nc2c(c(=O)[nH]c(=O)n2C)n1CCC(C)C (stereo not given)	-15.3%	-4.7%	0.3%	-16.2%[10 µM]	-3.9%	u
COc1ncc2nc(-c3ccccc3)c(=O)n(C[C@H]3CCCO3)c2n1	u	x	x	1.2%	x	u
CCCCn1c(SCC(=O)c2cc(OC)ccc2OC)nc2cc(S(N)(=O)=O)ccc21	-7.4%	-28.7%	2.3%	10.2%[10 µM]	22.8%	u
CCOC(=O)C1(CCOc2ccccc2)CCN(Cc2cnc(C)s2)CC1	x	-8.1%	x	3.5%[10 µM]	7.5%[9.22 µM]	15.8µM*
Cc1ccc(N2C(=O)c3ccccc3C2C(=O)c2cc(C)ccc2O)cc1 (stereo not given)	-19.9%	u	u	9.3%[10 µM]	24.3%	u
CCc1cccc(C)c1NS(=O)(=O)c1ccc2c(c1)NC(=O)C(C)C(=O)N2 (stereo not given)	x	x	-14.2%[46 µM]	x	x	x
COc1ccc(N2CSC3=C(C#N)C(c4ccc(OC)c(OC)c4)CC(=O)N3C2)c(OC)c1 (stereo not given)	10µM*	-23.7%	1.2%	-8.2%	-13.3%	11.2µM*
COC(=O)c1c(NC(=O)CN2CCC3(O)CCCCC3C2c2ccccc2OC)sc(C)c1C (stereo not given)	u	0.0%	u	7.6%[10 µM]	-5.5%	u
